# From PubChem
# GDH-TPI counter-1 – GDH-TPI coupled enzyme inhibition counter-screen; inhibition, % at 4.8 µM; GDH-TPI coupled enzyme counterscreen, NADH absorbance; 1.2% of 360,000 active; in the data active = inhibition above about 30%;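 note: 0% = DMSO wells and 100% = wells lacking the enzyme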
# RecA intein inh – Mtb RecA intein splicing inhibition; cell-free RecA intein splicing, fluorescence; AID 2221; inhibition, % (test concentration not listed); 0.75% of 290,000 active; P9WHJ3; in the data active = inhibition above about 30%;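 note: 0% = vehicle wells and 100% = reference inhibitor control wells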
# Rv3671c protease – Rv3671c (M. tuberculosis) protease inhibition. AID 2606. 0.048% of 320,000 active. P9WHR9. inhibition, % at 5.96 µM; in the data active = inhibition above about 38%;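 note: extracellular domain of Rv3671c used as enzyme; 0% = enzyme with DMSO and 100% = no enzyme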
# UGM FP inh – blocks M. tuberculosis UGM enzyme; P9WIQ1; purified UGM, fluorescence polarization probe displacement; inhibition, % at 10 µM; 0.06% of 320,000 active; AID 504406; in the data active = inhibition above about 10%, passing the limit was not always enough
# BH1578 lux ind – quorum light induction in luxS cqsA deficient V. cholerae; activation, % at 18.7 µM; 0.16% of 350,000 active; V. cholerae BH1578 lux reporter, luminescence, 6 h; in the data active = activation mostly above about 9.7%, no sharp cut-off
# Mtb FBA inh – Mtb fructose-bisphosphate aldolase inhibition | inhibition, % at 1 µM | P9WQA3 | 2.3% of 360,000 active | AID 588726 | purified M. tuberculosis FBA, fluorescence read-out;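 note: 0% = vehicle and 100% = reference inhibitor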
# Target sequence (P9WQA3 whole entry, looked up): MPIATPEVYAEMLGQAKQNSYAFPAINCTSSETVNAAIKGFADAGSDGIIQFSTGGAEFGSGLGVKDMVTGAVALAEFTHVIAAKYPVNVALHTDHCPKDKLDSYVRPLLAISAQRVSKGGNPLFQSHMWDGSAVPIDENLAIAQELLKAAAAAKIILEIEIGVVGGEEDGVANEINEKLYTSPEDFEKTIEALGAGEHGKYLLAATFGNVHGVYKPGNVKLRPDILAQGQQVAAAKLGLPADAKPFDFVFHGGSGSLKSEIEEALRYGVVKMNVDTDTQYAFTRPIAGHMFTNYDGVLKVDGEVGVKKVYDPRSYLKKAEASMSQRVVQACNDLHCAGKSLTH
# Mtb FBA confirm – confirmation of M. tuberculosis fructose-bisphosphate aldolase inhibitors; purified M. tuberculosis FBA, fluorescence read-out; shares compounds with Mtb FBA inh; 78% of 5,600 active; inhibition, % at 1 µM;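 note: 0% = vehicle wells and 100% = reference inhibitor wells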
# GDH-TPI counter-2 – counter-screen for M. tuberculosis FBA inhibitors: GDH-TPI coupled enzyme inhibition. shares compounds with Mtb FBA inh. GDH-TPI coupled enzyme counterscreen, fluorescence. inhibition, % at 1 µM. 81% of 5,600 active; in the data active = inhibition above about 10%
# Numbers without * were called inactive; i = inactive; x = not tested or not shown; + = active, no number. A selection: hits, their analogues and other compounds. The true share with any hit is near 4.1%. Cut-off read from the data, not from the text of the source, unless noted: active = inhibition above about 27%; inactive = the rest.
SMILES,GDH-TPI counter-1,RecA intein inh,Rv3671c protease,UGM FP inh,BH1578 lux ind,Mtb FBA inh,Mtb FBA confirm,GDH-TPI counter-2
Cc1nnc(SCc2nc3sc4c(c3c(=O)[nH]2)CCCC4)n(N)c1=O,x,-1.6,-6.8,x,x,x,x,x
Cc1ccc2[nH]c(=O)c3cc(C(=O)N(C)Cc4ccco4)sc3c2c1,18.7,0.8,-15.0,-2.7,-0.3,51.3*,186.5*,135.3*
Nc1cc(Cl)ccc1C(=O)OCC(=O)NCc1cccs1,1.6,x,-5.0,2.7,1.0,56.4*,31.2*,21.1*
CC(=O)C(C)Oc1ccc2c3c(c(=O)oc2c1C)CCCC3 (stereo unspecified),15.9,1.4,-3.0,-0.8,-0.3,60.9*,87.6*,69.8*
COc1cccc2c1OC1(N3CCOCC3)CCCCC1C2C[N+](=O)[O-] (stereo unspecified),8.4,x,x,x,-3.1,-1.0,x,x
O=C(Nc1ccc(O)c(C(=O)O)c1)Oc1ccccc1,1.1,-3.2,-4.9,1.8,0.9,73.5*,137.5*,98.5*
CCCN1C=CC(=C/C=C(\C#N)C(=O)OCC)C=C1,x,-10.1,-22.9,-5.7,x,x,x,x
COc1ccc(CCn2c(=N)c(C(=O)NCC3CCCO3)cc3c(=O)n4cccc(C)c4nc32)cc1 (stereo unspecified),13.0,-9.8,-0.7,-0.4,-2.6,13.9,x,x
COc1cc(-c2cc(=O)c3c(O)cc(O)cc3o2)cc(OC)c1OC,9.0,x,x,x,-0.5,-7.3,x,x
N#Cc1ccc(Oc2ccc(C#N)c(C#N)c2)cc1C#N,3.5,x,x,x,-1.8,1.4,x,x
CN(Cc1cccc(F)c1)C(=O)C1CC(=O)N(c2ccc3c(c2)OCCO3)C1 (stereo unspecified),1.3,x,2.3,-0.7,-0.4,35.1*,+,+
O=C(COC(=O)c1ccc[nH]c1=O)NC1CC1,12.6,x,-2.8,-0.1,-1.1,-1.6,x,x
CCN(CC)CCCNC(=O)CCC(=O)Nc1ccc2nc(N3CCCCC3)cc(C)c2c1,6.9,-8.4,-8.4,-1.0,-0.7,107.9*,87.5*,94.5*
COc1ccc(-c2cc(=O)c3cc(F)ccc3[nH]2)cc1,-2.0,0.5,0.3,-0.2,-11.1,31.1*,126.1*,98.5*
Cc1ccc(CN2CCSc3ccc(C(=O)NCc4ccco4)cc32)cc1,4.1,x,13.0,-3.1,1.1,53.6*,5.0,-1.4
COC(=O)c1ccc(Cn2c(C)c(C(=O)NCc3cccc(C(F)(F)F)c3)sc2=O)o1,8.2,x,x,x,-0.5,2.5,x,x
O=C(NC1CCCC1)C(c1ccccn1)N(C(=O)c1csnn1)c1ccccc1 (stereo unspecified),-4.0,0.1,6.7,0.1,-7.8,-0.2,x,x
CCCCc1ccc(NC(=O)CN2C(=O)C3CCCCC3C2=O)cc1 (stereo unspecified),4.1,-7.6,3.3,0.5,i,-0.7,x,x
O=C(O)c1sc2cc(C(F)(F)F)cnc2c1-c1cccs1,8.8,-7.0,11.6,0.5,-0.2,30.4*,+,+
CCOC(=O)c1c(C)[nH]c(C(=O)OCC(=O)Nc2sccc2C(N)=O)c1C,5.2,-2.4,-47.2,-4.1,-2.0,1.0,x,x
COc1ccc(-c2cnc3ncnn3c2N)cc1,7.3,-1.9,-10.1,1.5,0.5,0.2,x,x
CCOC(=O)Nc1ccc2c(c1)nc1n2CCN(CCOC)C1,5.0,-0.4,3.0,-0.3,i,36.1*,75.0*,73.4*
COc1ccc(-c2c(-c3cc(OC)cc(OC)c3)n(C)c3ccc(-c4ccc(S(N)(=O)=O)cc4)cc23)cc1,11.9,x,5.8,0.3,0.5,53.9*,53.0*,46.9*
Cc1ccccc1CNC(=O)c1ccccc1C,2.3,2.0,0.0,-3.6,i,1.4,x,x
COCCCNc1ccn2nc(-c3ccc(Cl)cc3)cc2n1,13.7,x,x,x,-0.6,33.5*,86.7*,76.2*
SMILES,GDH-TPI counter-1,RecA intein inh,Rv3671c protease,UGM FP inh,BH1578 lux ind,Mtb FBA inh,Mtb FBA confirm,GDH-TPI counter-2
CCOC(=O)c1c(C)[n+](-c2ccc(C)cc2)c(CC)c2cc(OC)c(OC)cc12,11.2,-2.3,-4.3,-1.7,i,40.5*,82.2*,56.8*
C[C@@H]1CN([C@H](C)CO)C(=O)CCCn2nncc2CO[C@@H]1CN(C)S(=O)(=O)c1ccccc1C#N,-0.5,x,x,x,i,1.3,x,x
O=C(C[C@@H]1C/C=C\C[C@@H](Cc2ccc(F)cc2)C(=O)OC[C@@H]2CCCN2C1=O)NCCO,2.7,x,9.3,x,i,-3.0,x,x
CC(=O)Nc1ccc(C(=O)N/C(=C/c2ccccc2)C(=O)N2CCCCC2)cc1,-0.4,1.2,1.9,-2.8,i,-2.7,x,x
CC(=O)c1ccc(OCC(=O)NC2CCCN(Cc3ccccc3F)C2)cc1 (stereo unspecified),14.4,0.9,x,x,i,5.7,x,x
Cc1cc(C)c(C)c(S(=O)(=O)NC(C(=O)NCCc2ccco2)C(C)C)c1C (stereo unspecified),4.7,x,-13.8,1.6,i,1.8,x,x
CC(=O)Nc1ccc(C2=NN(c3ccccc3)C(c3ccccc3)C2)cc1 (stereo unspecified),6.4,-5.5,12.4,2.7,i,105.2*,41.6*,33.3*
COCCN1CCn2c(nc3cc(NC(=O)Cn4nc(C)c5ccccc5c4=O)ccc32)C1,4.6,0.6,-0.3,1.6,-0.5,26.1,x,x
CN(C)c1ccc(C(c2ccc(N(C)C)cc2)C(O)c2ccccc2)cc1 (stereo unspecified),3.5,x,x,x,x,-2.8,x,x
O=C(Nc1ccc(S(=O)(=O)Nc2nccs2)cc1)c1nn(-c2ccc(F)cc2)ccc1=O,26.6,1.6,-0.5,-0.7,-0.7,-4.6,x,x
c1ccc(Nc2nc3ccccc3n3cnnc23)cc1,30.1,3.6,-6.9,2.1,-0.3,3.3,x,x
C[C@H](CO)N1C[C@H](C)[C@@H](CN(C)C(=O)Nc2ccc3c(c2)OCO3)Oc2ccc(NC(=O)NC3CCCCC3)cc2C1=O,6.0,x,0.8,4.0,i,3.5,x,x
Cc1ccc2cc(-c3noc(C4CCCO4)n3)c(=O)[nH]c2c1 (stereo unspecified),16.0,2.4,5.6,1.1,-0.3,37.0*,42.0*,45.5*
CCCNC(=O)C(=O)NCC1CCCN1CC (stereo unspecified),-2.5,0.5,9.2,-0.3,-2.9,29.1*,17.9,12.6*
COc1ccc(C2CC(c3ccccc3)=NN2c2ccc(/C=N/NC(=O)c3ccncc3)cc2)cc1 (stereo unspecified),2.2,-77.1,-9.2,-1.1,6.7,-2.3,x,x
CCOc1c2ccc(C(=O)NCCc3cccs3)cc2nn1CC,11.2,-0.7,1.4,-1.1,i,57.9*,27.8*,17.7*
Cc1cccn2c(=O)c3cc(C(=O)NCc4ccco4)c(=N)n(C4CCCC4)c3nc12,12.7,-60.9,4.5,-2.2,0.2,90.5*,77.7*,63.4*
